“And” between values parts separate entries of the source, which are not always exact repeats. Equal values may be shown once. Results filed as inconclusive are left out. The source made the active and inactive calls. Unless noted, the rule behind the calls is not given here.
Tests used:
[1] = qHTS assay for cell viability of the p53RE-bla HCT-116 cell line (AID 743292; active = well fitted cell-killing curve with a large enough effect; note: % is set by controls: 0 for no effect and ±100 for the full control effect; nearly all actives have a fitted effect of over 55% in size)
In short: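 Luminescent ATP quantitation (CellTiter-Glo) served as the viability read-out; reagent was added after 16 h compound exposure at 37 C and read after 30 min at room temperature. Cells: p53RE-bla HCT-116, 4,000 per well.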

[2] = molecular target: Nuclear receptor subfamily 1 group I member 2 (Rattus norvegicus) (UniProt Q9R1A7); assay: qHTS assay for small molecule activators of the rat pregnane X receptor (rPXR) signaling pathway (AID 651751); settings: rPXR reporter cells, luciferase (One-Glo), 24 h; note: 0% is about no effect
Nuclear receptor subfamily 1 group I member 2 (Rattus norvegicus), sequence (Q9R1A7 whole entry, looked up): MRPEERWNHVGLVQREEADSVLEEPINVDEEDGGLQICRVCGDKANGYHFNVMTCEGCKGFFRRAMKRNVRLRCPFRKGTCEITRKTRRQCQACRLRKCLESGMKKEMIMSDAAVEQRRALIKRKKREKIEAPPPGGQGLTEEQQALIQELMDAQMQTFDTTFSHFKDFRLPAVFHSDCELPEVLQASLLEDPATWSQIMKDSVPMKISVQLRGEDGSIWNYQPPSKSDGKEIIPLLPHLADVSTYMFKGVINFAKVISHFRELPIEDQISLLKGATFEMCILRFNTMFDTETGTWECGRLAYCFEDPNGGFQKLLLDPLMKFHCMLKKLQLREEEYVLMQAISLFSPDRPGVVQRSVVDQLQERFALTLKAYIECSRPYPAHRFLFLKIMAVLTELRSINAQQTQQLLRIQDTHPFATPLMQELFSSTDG

[3] = qHTS assay for small molecule activators of the human pregnane X receptor (PXR) signaling pathway (AID 720659); note: 0% is about no effect
[4] = qHTS assay for cell viability of HEK293 cells (AID 743288; active = well fitted cell-killing curve with a large enough effect; note: % is set by controls: 0 for no effect and ±100 for the full control effect; nearly all actives have a fitted effect of over 50% in size); settings: ATP luminescence (CellTiter-Glo), 18 h, stronger effect = lower value
In short: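 Parental HEK293 cells were seeded at 2,000 cells/well, rested at least 5 h at 37 C, then exposed to compounds in DMSO for 18 h at 37 C. Viability was read as ATP-dependent luciferase luminescence after 30 min at room temperature.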

Cc1ccccc1C=O
inactive: Potency [1] | max response [2] 1.66% | outcome [3]

Cc1ccc(N(C)C)cc1
inactive: Potency [1] | max response [2] 1.14% | outcome [3]

NS(=O)(=O)O
inactive: Potency [1] | max response [2] -5.24% | outcome [3]

CC(C)N(C)C
inactive: Potency [1] | max response [2] -2.95% | outcome [3]

CCCCCCCCCCCCOCC1CO1 (configuration not stated)
inactive: max response [4] -5.24% | Potency [1] | max response [2] 1.3% | outcome [3]

O=C1C=CCCC1
inactive: max response [4] -6.57% | Potency [1] | max response [2] 0.149% | outcome [3]

BrC(Br)C(Br)Br
inactive: Potency [1] | max response [2] 0.617% | outcome [3]

CCNc1ccccc1
inactive: Potency [1] | max response [2] -2.55% | outcome [3]

COc1cccc2sc(N)nc12
inactive: Potency [1] | max response [2] 8.89% | outcome [3]

CC(C)(O)C(=O)O
inactive: max response [4] 1.23% | Potency [1] | max response [2] 0.872% | outcome [3]

Nc1cccc(O)c1
inactive: Potency [1] | max response [2] -3.29% | outcome [3]

C[C@@H]1CC2(OC[C@]3(C)O[C@H]23)O[C@H]2C[C@@]3(C)[C@@H]4CC[C@H]5C(C)(C)C(O[C@@H]6OC[C@@H](O)[C@H](O)[C@H]6O)CC[C@@]56C[C@@]46CC[C@]3(C)[C@@H]12 (some centres not stated)
inactive: max response [4] -22.4% | Potency [1] | max response [2] 2.43% | outcome [3]

O=C(Cl)c1ccccc1[N+](=O)[O-]
inactive: max response [4] -5.53% | Potency [1] | max response [2] 1.88% | outcome [3]

C=C(C)C(=O)OCC(C)C
inactive: max response [4] 2.75% | Potency [1] | max response [2] 5.41% | outcome [3]

CC(C)=CCl
inactive: Potency [1] | max response [2] 3.22% | outcome [3]

O=C(O)/C=C/C(=O)O
inactive: Potency [1] | max response [2] 2.11% | outcome [3]

Fc1ccccc1
inactive: max response [4] 9.93% | Potency [1] | max response [2] 3.18% | outcome [3]

Cc1cccc(C(=O)O)c1[N+](=O)[O-]
inactive: Potency [1] | max response [2] -0.47% | outcome [3]

CCCCC(CC)CNCC(CC)CCCC (configuration not stated)
inactive: Potency [1] | max response [2] -1.1% | outcome [3]

CC(=O)c1cccc([N+](=O)[O-])c1
inactive: max response [4] -8.78% | Potency [1] | max response [2] -2.86% | outcome [3]

O=C(O)c1ccc(Cl)c(Cl)c1
inactive: Potency [1] | max response [2] -0.362% | outcome [3]

CCC(C)(C)C(=O)O
inactive: max response [4] -3.48% | Potency [1] | max response [2] 5.04% | outcome [3]

CC(C)=C1CCC(C)CC1=O (configuration not stated)
inactive: Potency [1] | max response [2] -2.32% | outcome [3]

CC(=O)C1(C)CC2=C(CCCC2(C)C)CC1C (configuration not stated)
inactive: Potency [1] | max response [2] 2.11% | outcome [3]

Cc1ccc(CO)cc1
inactive: max response [4] 9.52% | Potency [1] | max response [2] 4.72% | outcome [3]

O=C(O)c1cccc(Cl)c1Cl
inactive: max response [4] 6.72% | Potency [1] | max response [2] -3.88% | outcome [3]

O=[N+]([O-])c1cccc(Cl)c1
inactive: Potency [1] | max response [2] 0.107% | outcome [3]

CC(C)CCOC(=O)/C=C/c1ccccc1
inactive: Potency [1] | max response [2] 0.15% | outcome [3]

COc1ccc(N)c(C)c1
inactive: Potency [1] | max response [2] 7.59% | outcome [3]

FC(F)(F)c1ccccc1Cl
inactive: max response [4] 10.1% | Potency [1] | max response [2] -1.61% | outcome [3]

C=CCOC(=O)CCCCCCCC
inactive: max response [4] -7.54% | Potency [1] | max response [2] -5.54% | outcome [3]

CC(=O)c1nccs1
inactive: Potency [1] | max response [2] 8.24% | outcome [3]

CCCCCCCCN
inactive: Potency [1] | max response [2] 0.0694% | outcome [3]

C=CCOC(=O)COCCC(C)C
inactive: max response [4] -0.0294% | Potency [1] | max response [2] -3.06% | outcome [3]

C=Cc1ccccn1
inactive: max response [4] 3.38% | Potency [1] | max response [2] 2.42% | outcome [3]

C=C(C)C(=O)OCCCCCC
inactive: Potency [1] | max response [2] -0.698% | outcome [3]

C[C@@H]1O[C@@H](O[C@@H]2[C@@H](O)[C@H](OCCc3ccc(O)c(O)c3)O[C@H](CO[C@@H]3O[C@H](CO)[C@@H](O)[C@H](O)[C@H]3O)[C@H]2OC(=O)/C=C/c2ccc(O)c(O)c2)[C@H](O)[C@H](O)[C@H]1O
inactive: Potency [1] | max response [2] 1.79% | outcome [3]

Cc1ccc(C)c([N+](=O)[O-])c1
inactive: Potency [1] | max response [2] -1.78% | outcome [3]

CCCCC(CC)COC(=O)CCCCC(=O)OCC(CC)CCCC (configuration not stated)
inactive: Potency [1] | max response [2] 3.13% and -1.3% | outcome [3]

Source: PubChem BioAssay (NCATS)
